Screening results deposited in PubChem by several laboratories.
This is a sample that favours compounds with a hit; in the whole collection about 8.9% have one here.
Htt clearance – clearance of mutant huntingtin inclusions, primary screen, imaging, HeLa Exon1htt(103Q)mCFP, confocal imaging; aggregate imaging; zero = plate's median compound well; inhibition, % at 1.5 µM; 47,000 tested, 0.42% active;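 active means inhibition of aggregate fluorescence above about 70%, also judged a hit by eye on the cell image, limit read from the data, passing the limit was not always enough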;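 further: cells exposed to compound for three days before fixation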
M1 ag – M1 muscarinic receptor agonists, primary screen, CHO-M1 cells, Fluo-4 calcium, agonist mode; Muscarinic acetylcholine receptor M1; Fluo-4 calcium fluorescence; stronger effect = higher value; B-score at 10 µM; 64,000 tested, 3% active; AID 626, 2007;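 active means fluorescence rise, raw or as B-score row- and column-corrected plate score, outside the 99.7% band of its plate's samples, either direction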
WNV protease inh – inhibitors of WNV NS2B-NS3 protease, primary screen, biochemical, fluorogenic substrate | Genome polyprotein (West Nile virus), P06935 | fluorogenic substrate Ex360/Em465; stronger effect = lower value | z-score (test concentration not listed) | 65,000 tested, 0.18% active; in the data active means z-score below about -3
D1 allo mod – D1 CRE-luciferase signal change, two-sided – cell-based, HEK293 D1, dopamine EC30, D1 allosteric modulator project, primary screen | B-score at 10 µM | D(1A) dopamine receptor (Homo sapiens), P21728 | dopamine EC30 potentiation; actives deviate in either direction | 58,000 tested, 5.9% active;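 active means luminescence count or its row- and column-corrected plate score outside the 99.7% band of the plate's sample wells, on either side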
M1 antagonist – antagonists of rat M1 muscarinic receptor | Muscarinic acetylcholine receptor M1 (Rattus norvegicus), P08482 | CHO-M1 cells, Fluo-4 calcium, ACh EC80 antagonist mode; stronger effect = lower value | B-score at 10 µM | 64,000 tested, 3.4% active;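 active means calcium fluorescence response, raw or row-and-column corrected B-score, differing from the plate sample mean either way at a set confidence level, mostly lower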
Target sequence (P08482 whole entry, looked up): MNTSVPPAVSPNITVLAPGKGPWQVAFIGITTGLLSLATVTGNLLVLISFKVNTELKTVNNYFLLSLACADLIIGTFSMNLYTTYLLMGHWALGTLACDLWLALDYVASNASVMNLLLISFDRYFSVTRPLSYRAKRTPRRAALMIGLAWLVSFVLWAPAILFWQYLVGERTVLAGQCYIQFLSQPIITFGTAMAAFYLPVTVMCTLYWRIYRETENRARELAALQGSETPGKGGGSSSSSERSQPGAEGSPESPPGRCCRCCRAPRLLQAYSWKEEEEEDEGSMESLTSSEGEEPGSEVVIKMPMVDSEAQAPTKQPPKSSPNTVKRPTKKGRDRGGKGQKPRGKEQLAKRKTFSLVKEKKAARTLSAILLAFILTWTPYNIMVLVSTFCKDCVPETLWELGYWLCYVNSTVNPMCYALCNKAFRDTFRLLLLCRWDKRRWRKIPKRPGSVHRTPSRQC
Active calls of the source: *.

For O=C(Cn1ccc2ccccc2c1=O)NCCC(=O)N1CCN(c2cccc(C(F)(F)F)c2)CC1 the results were M1 ag 3.34, WNV protease inh 0.38 and M1 antagonist -0.952.
`CNC(=O)c1ccsc1NC(=O)c1ccccc1` gave M1 ag 0.353, WNV protease inh -0.29, D1 allo mod 17* and M1 antagonist -1.26.
Screening c1ccc2nc(-c3nc4ccccc4[nH]3)ccc2c1 returned M1 ag 0.546, WNV protease inh -0.7, D1 allo mod -4.78* and M1 antagonist 0.0723.
For CN1[C@@H](CC(=O)c2ccccc2)CCC[C@H]1C[C@H](O)c1ccccc1 the results were M1 ag 34.4*, WNV protease inh -0.55, D1 allo mod -2.13 and M1 antagonist -8.45*.
`CCCCCn1c(SCC#N)nc2cc(C(=O)NCC3CCCO3)ccc2c1=O` (stereo not given) gave Htt clearance 28.5, M1 ag 2.53*, WNV protease inh -0.26 and M1 antagonist 0.00153.
Screening COc1ccc(-c2cc3ccccc3oc2=O)cc1NC(=O)c1cccnc1 returned Htt clearance 32.6.
Screening COc1ccc(-c2c(=O)n(OCc3ccccn3)c3ccccc3[n+]2[O-])cc1OC returned M1 ag 0.205, WNV protease inh 1.06, D1 allo mod -0.807 and M1 antagonist 0.322.
CCCOc1cccc(C(=O)Nc2cccc(NC(=O)c3ccco3)c2)c1 was read as Htt clearance 41.0, M1 ag 5.98*, WNV protease inh -0.08, D1 allo mod -0.206 and M1 antagonist -0.259.
For CCOc1cccc(C2C(C(=O)c3ccc(C)o3)=C(O)C(=O)N2Cc2ccncc2)c1 (stereo not given) the results were Htt clearance -18.2, M1 ag 0.538, WNV protease inh 0.69, D1 allo mod 0.0331 and M1 antagonist 0.0471.
For C=CCn1cnc2c(c1=O)c1nc3ccccc3nc1n2-c1ccccc1 the results were M1 ag 0.0204, WNV protease inh -0.21, D1 allo mod 2.05 and M1 antagonist -13.7*.
`COc1ccc(C2C=C(c3ccc(C)cc3)Nc3ncnn32)cc1` (stereo not given) gave M1 ag 33.1*, WNV protease inh 1.48 and M1 antagonist -0.444.
For C=CS(=O)(=O)c1ccc(Oc2ccc(S(=O)(=O)C=C)cc2)cc1 the results were M1 ag -1.09, WNV protease inh -1.08, D1 allo mod -4.79* and M1 antagonist 0.505.
COC(=O)c1cccc(CSc2nnc(C)s2)c1 was read as Htt clearance 24.8, M1 ag 0.35, WNV protease inh 0.8, D1 allo mod -0.456 and M1 antagonist 0.935.
Screening CC1CCCN(Cc2nc3c(c(=O)n(C)c(=O)n3C)n2CCCc2ccccc2)C1 (stereo not given) returned Htt clearance -14.7, M1 ag 2.35*, WNV protease inh -0.36, D1 allo mod -1.01 and M1 antagonist -0.00647.
Screening Cc1sc2c(=O)n3c(nc2c1C(=O)NCCCN1CCOCC1)CCCCC3 returned M1 ag 0.00626, WNV protease inh 0.08, D1 allo mod -1.04 and M1 antagonist -0.101.
Screening Cc1nnc(SCC(=O)Nc2ccc(Br)cn2)[nH]c1=O returned Htt clearance -50.9, M1 ag 0.198, WNV protease inh -0.15, D1 allo mod -0.929 and M1 antagonist 0.999*.
`CCOC(=O)C1CCCN(c2c(N3CCN(c4ccccn4)CC3)c(=O)c2=O)C1` (stereo not given) gave M1 ag 0.508, WNV protease inh -0.53, D1 allo mod 0.128 and M1 antagonist -0.45.
Screening Oc1[nH]c2ccccc2c1C=Nc1ccc2c(c1)OCO2 returned M1 ag -0.485, WNV protease inh -0.7, D1 allo mod -4.37* and M1 antagonist -0.17.
For CCOC(=O)COn1c(=O)c(-c2ccc(OC)c(OC)c2)[n+]([O-])c2ccccc21 the results were Htt clearance 74.3*, M1 ag -0.0613, WNV protease inh -1.37 and M1 antagonist -1.25.
Screening COc1ccc(C(=O)NN2C(=O)C3CCC(C)(C2=O)C3(C)C)cc1 (stereo not given) returned Htt clearance 1.9.
`CCN1CCN(c2ncc(C(=O)N3CCN(c4ccccc4OC)CC3)c3ccccc23)CC1` gave Htt clearance 5.9, M1 ag -1.02, WNV protease inh -0.52, D1 allo mod -0.77 and M1 antagonist -10.1*.
Screening O=C(Nc1ccccn1)c1cc2ccccc2o1 returned Htt clearance -16.3.
For C(=N\c1nccs1)/Nc1nccs1 the results were M1 ag -0.105, WNV protease inh 0.91, D1 allo mod 2.35 and M1 antagonist -0.042.
Cc1ccc(C)c(SCC(=O)Nc2nnc(-c3ccccc3)o2)c1 was read as Htt clearance -6.6, M1 ag 17.2*, WNV protease inh -0.12, D1 allo mod 0.342 and M1 antagonist 0.00128.
For C=CCn1cnc2c(c1=O)c1nc3ccccc3nc1n2-c1ccc(C)cc1 the results were M1 ag 0.236, WNV protease inh 0.68, D1 allo mod 1.94 and M1 antagonist 1.19.
Screening CCCCCCn1c(N2CCN(c3cccc(Cl)c3)CC2)nc2c1c(=O)[nH]c(=O)n2C returned WNV protease inh -1.71 and D1 allo mod 2.12.
Cc1nnc2c3ccccc3c(-c3ccccc3)nn12 was read as Htt clearance 3.0, M1 ag 0.537, WNV protease inh -0.78, D1 allo mod 14.5* and M1 antagonist -0.0212.
`COC(=O)c1ccccc1NC(=O)CSc1nnc(CNS(=O)(=O)c2ccc(C)cc2)n1C` gave Htt clearance -36.2, M1 ag 2.71, WNV protease inh -0.17, D1 allo mod -1.15 and M1 antagonist 0.026.
`CCOc1nnc(C)c2c(C)n(-c3ccc(Cl)cc3)nc12` gave Htt clearance 74.2*.
`COc1cccc(-c2cc(C(F)(F)F)nc(N3CCOCC3)n2)c1` gave M1 ag 0, WNV protease inh -0.85, D1 allo mod 0.282 and M1 antagonist -0.967.
`CN1CCN(c2nc(-c3cccnc3)nc3ccccc23)CC1` gave Htt clearance -47.3, M1 ag 0.00103, WNV protease inh -0.89 and M1 antagonist -0.0137.
`CN(C)c1ccc(C(=O)Nc2nc3c(s2)CCCC3)cc1` gave Htt clearance -26.8, M1 ag 0.204, WNV protease inh -0.12, D1 allo mod -6.05* and M1 antagonist 0.0864.
Screening O=S(=O)(Nc1ncccc1O)c1ccc(Cl)cc1 returned Htt clearance 35.8, M1 ag -0.62, WNV protease inh -1.25, D1 allo mod 0.0713 and M1 antagonist 0.0595.
